Measured values from the supplement of paper PMC12632987.
Whole data set: some 4,500 sequences, median “median log2 fold change of GCK-ALFA target abundance (FLAG IP / Myc IP barcode read proportion)” near 0.078, cut for the lowest 2% near -0.6. This excerpt belongs to a sample that is enriched for the lowest values.

B1: GBRAP_78_6635 (protein)
chain: EVEELIDKALEKVSEAAKAALKLPLDLRAEVLDELSDAAVELVEAEEGEDKEEELEEALEELEEALEIVEENDSPLTEEIKKLLEEAIELVKKAIEELKE
B2: GBRAP_52_6046 (protein)
chain: MEEEARKLAKELLELVLEGKEEEARKLAREIAETKNEEEILKIAEELAKLVLEGDKETAEAGIKAAEIMAEELEKAGRDEGLADLILATVYGAAYKRLQK
B3: GBRAP_160_4784 (protein)
chain: MERVEKVAKRFREAAKRALELSKGETAENRANIVDVELGSAILELEEEGLLNDEEEEVAAEVRDELVAEILANPNLTDEELKALLEKAVEELRKRLEELE
B4: GBRAP_160_4344 (protein)
chain: SEEKEKLLKFVDEEFEEAIELIKGESIEQRKVIISGTFGEILMELSESPIISDELEDEVREIEDELLEYLDKNPDLSEEEIKELIKEAREKVKEAIEKHT
B5: GBRAP_35_5576 (protein)
chain: EDKEMLLETVEDLAEATIEAIKEGDVDLAIALLKAFLRTAKLAVEELENDLEALEKIAELLKKVIEEIKKHLADNPEMQKLLKELEKLLKEVKEKAEKVK
B6: GBRAP_35_5577 (protein)
chain: EDEEMLLETVEDLAEATIEAIKEGNLDLAIALLKAFLRTAKIAIEDLKNNKEALEKIAELLEKVIEEIKKYLSDNPEVQELKKELEELLKEAKEKLKKVK
B7: GBRAP_52_5857 (protein)
chain: SSARMRALAEELLALRLAGKEEELEARVKELVATLSEEEILALLEELAALAKEADKEGAEAILDVAELLADEAEEAGFDEDELSYALAEVAAAAYKQLQK
B8: GBRAP_128_3469 (protein)
chain: MTEEAVERTRKILEEMKKASPEEARELFKELFEWLLTLPLEVVEAVVEEIEKHLPELSAEKLEILAEVADEAMPKATPEKAALLADLRSSALLEAEKLEE
B9: GBRAP_35_5506 (protein)
chain: DSMSTIADMLVATIDDTVLAIPDLDVETAVQISRQLIRSAREVAEDLKDDPEGLKRLRDSMERLRDALVKHYGDNPLAQEAIKEIDELIKELEERIKEAE
B10: GBRAP_128_3267 (protein)
chain: MNPEVVAYAEAFVEKLKAAGPEEAKKLADELMEKLKTMSLEEVEQFVEVLEKKLKELSVEKLEILADAARKHRDEFSPEKANLVAGLEVEALNEAVEKEE
B11: GBRAP_160_3969 (protein)
chain: SEEVEKLLKEIDEIFEEAKEMIVGESFENRLTIVRVAVGEVLLLLSENPLVSDEAEDKVDEIGDELIATIEANPDLTEEEIKELIDKAEEEIKKIIKEDA
B12: GBRAP_125_3096 (protein)
chain: HMEEILEALKLLAKALGFSEEEAEELARLAANSSVKQTLYALFAAEGYEELADLVEKLTEEQAKEVLLELAKWLKENPNASKEEVVKKAKELAKKALAKA
B13: GBRAP_160_4666 (protein)
chain: MEELEKLMKELEEIAKEAVEMTKGQSHEERVAIIRVMKGEIILELEESKIATDEVVDYADELGDELIAYVAANPDLTEEELQELLDKMLKEIEEKLKEEL
B14: GBRAP_128_3471 (protein)
chain: AVEEARKRTEEIMEKMKEANDEEFKKLAEELAEWLLTLPVEEVEAAVEVIKEHLPELSAEKLEILADVLDKAMPKATPEKAALFADVRSEALLLAEEKEE
B15: GBRAP_166_4959 (protein)
chain: SLEEVRARLEAALAAFEAEGASLSLEERRDRLVEIAELLGEAARAGLPREELLEAAVRLLLLARAAGLSPAFVEAALVNIAGLPVELVDEALARAEALAA
B16: GBRAP_26_5483 (protein)
chain: REREILDELEAKVKAILADEPAEVRAAVVAEAIDALIEFAEVVEANINDEEKIEKAKKEALEEMRKFLEDLGIPEDKREKVVKALAEALEKVEKAIKEEA
B17: GBRAP_160_4794 (protein)
chain: SERIEKVAEIFREEAERALEMARGETVEERVAIFDVELGSAIMEAIEEGLLNDEEEDIAIEVRDELVEEVRRNPELTEEELRELARRKIEELRERLEELE
B18: GBRAP_9_7151 (protein)
chain: MEELFKKVKEILEDAFEEVKEVVPEEVKPIVDEKREEVLKRLEELAKDPNVTKEELKEEAKELVDEFEEAIKEKVDEETAKMVEAIALTAKLEIEEVAEE
B19: GBRAP_160_4218 (protein)
chain: MELVKKLVEIVREEFEEALELIEGESPEERRVILDVAVGNVILESMEIEGVTDEMEETVEEMSEELAEELLEAADESPEERRELIEERVEELEKELKKLE
B20: GBRAP_160_4215 (protein)
chain: DEIVEKLVEIAREEFEEALELIEGESEEERRVILDVAVGNVILEASEIPGVTDEMEETVDRMSEELARELLEAAGESEEERRALIEERTEELRKELKKLA
B21: GBRAP_160_4217 (protein)
chain: MELVEKLVEIVREEFEEALELIEGESEEERRVILDVAVGNVILEAMEIPGVTDEMEEVVEEKSRELAEELLEARDKSEEERRKLIEERVEELREELEKLE
B22: GBRAP_160_4516 (protein)
chain: SPKLERIEKLVEEARERIIEVIDEGDVEAAITVAAVEFGEVIMEIAEDESMSDEAEDAAAEIRDKLVEELKKAKDASKEEKKKIVEEKSKELIEKLKKLS

What follows are binders tested against GABARAP, O95166 (assay: median log2 fold change of GCK-ALFA target abundance (FLAG IP / Myc IP barcode read proportion) (log2 ratio); each designed protein is fused to an ALFA-tag nanobody in HEK293 cells to bring the named protein to FLAG-tagged glucokinase (GCK); Myc marks an untargeted standard; higher = target protein stabilised (more abundant)). Details: target protein: 3xFLAG-MCP-GCK-ALFA reporter; HEK293 landing pad (RPLP).
Sequence of GABARAP, O95166 (O95166 whole entry, the tested form may be a part): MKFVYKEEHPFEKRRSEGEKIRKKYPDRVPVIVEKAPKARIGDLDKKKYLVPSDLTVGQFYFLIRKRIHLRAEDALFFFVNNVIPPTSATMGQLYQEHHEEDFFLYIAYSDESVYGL
How it was run: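 HEK293 landing-pad cells received a recombined binder library fused to the ALFA nanobody and were induced with 2 μg mL^−1 doxycycline, then transfected with a plasmid encoding a FLAG-tagged target and a Myc-tagged standard. Lysates were collected after 48 h for anti-FLAG and anti-Myc immunoprecipitation, and the circular RNA barcodes were reverse transcribed, amplified and sequenced. Target abundance for each binder is the median log2 ratio of FLAG to Myc barcode read proportions. Barcodes had to reach a proportion of at least 10^−7 in both replicates, each binder needed at least 3 barcodes per replicate, a pseudocount of 10^−6 was applied, and the two replicates were pooled.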
For B1, the “median log2 fold change” value was -1.21. B2 was tested, and the “median log2 fold change” value was -0.00871. For B3, the “median log2 fold change” value was 0.242. For B4, the “median log2 fold change” value was -0.232. B5 was tested, and the “median log2 fold change” value was -1.27. B6 was tested, and the “median log2 fold change” value was 0.248. For B7, the “median log2 fold change” value was -0.305. In the case of B8, the “median log2 fold change” value is reported as 0.314. In the case of B9, the “median log2 fold change” value is reported as -0.631. With B10 the “median log2 fold change” value was 0.119. In the case of B11, the “median log2 fold change” value is reported as -0.61. B12 was tested, and the “median log2 fold change” value was 0.229. In the case of B13, the “median log2 fold change” value is reported as -1.11. For B14, the “median log2 fold change” value was 0.298. B15 was tested, and the “median log2 fold change” value was 0.117. With B16 the “median log2 fold change” value was 0.341. In the case of B17, the “median log2 fold change” value is reported as 0.169. B18 was tested, and the “median log2 fold change” value was 0.225. In the case of B19, the “median log2 fold change” value is reported as -0.299. B20 was tested, and the “median log2 fold change” value was -0.331. B21 was tested, and the “median log2 fold change” value was -0.6. B22 was tested, and the “median log2 fold change” value was 0.404.
